TRAIL sens C8 – sensitizes caspase-8 expressing cells to TRAIL; NB7+C8 cells + TRAIL, ATPlite viability luminescence; inhibition (viability loss, TRAIL sensitization), % at 10 µM; 360,000 compounds, 1% hits; AID 624354;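 active = compounds causing at least 50% loss of cell viability in the single-dose screen, relative to plate controls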
SENP8 block-1 – SENP8 (human) protease inhibition; AID 602440; Q96LD8; 360,000 compounds, 0.64% hits; inhibition, % at 20 µM; recombinant SENP8, Nedd8 substrate fluorescence; in the data active = inhibition mostly above about 40%, no sharp cut-off; inactive = mostly below about 27%
Target sequence (Q96LD8 whole entry, looked up): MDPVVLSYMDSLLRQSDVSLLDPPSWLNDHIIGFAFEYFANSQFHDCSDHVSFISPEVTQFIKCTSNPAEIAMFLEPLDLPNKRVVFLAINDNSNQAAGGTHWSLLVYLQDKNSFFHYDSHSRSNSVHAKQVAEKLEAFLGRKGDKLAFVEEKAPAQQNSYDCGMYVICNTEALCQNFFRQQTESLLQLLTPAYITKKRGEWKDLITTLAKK
SENP7 inh – inhibitors of human SENP7 protease | recombinant SENP7, Z-RLRGG-aminoluciferin luminescence, 40 min | inhibition, % at 5 µM | 330,000 compounds, 1.5% hits | AID 434973;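 active = inhibition above about 50% at the single test dose, limit read from the data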;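 note: plate controls were DMSO with enzyme for no effect and no enzyme buffer wells for full effect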
Target sequence (Q9BQF6 706-1050 limits assumed): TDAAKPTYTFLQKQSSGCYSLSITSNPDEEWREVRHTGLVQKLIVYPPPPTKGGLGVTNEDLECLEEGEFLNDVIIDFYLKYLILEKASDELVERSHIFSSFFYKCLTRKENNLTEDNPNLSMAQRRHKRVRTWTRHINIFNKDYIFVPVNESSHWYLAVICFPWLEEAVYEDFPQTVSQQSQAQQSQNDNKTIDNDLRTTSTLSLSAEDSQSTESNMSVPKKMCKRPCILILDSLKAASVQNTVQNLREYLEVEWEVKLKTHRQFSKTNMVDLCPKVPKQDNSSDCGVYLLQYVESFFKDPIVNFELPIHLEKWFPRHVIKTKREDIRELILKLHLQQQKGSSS
PPC-1+TRAIL kill – kills PPC-1 cancer cells in the presence of TRAIL | AID 1443 | PPC-1 cells + TRAIL, ATPLite viability luminescence | cell killing (% activity), % at 4 µM or 5 µM | 220,000 compounds, 0.41% hits;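 active = cell killing above 50% in the first pass at 4 µM, then a duplicate retest at 5 µM averaging 50% or more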;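 note: plate controls were cells with TRAIL plus DMSO for no effect and medium-only wells lacking cells for full effect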
SENP8 block-2 – inhibitors of human SENP8 protease. purified SENP8, Z-RLRGG-aminoluciferin cleavage, luminescence. inhibition, % at 10 µM. 330,000 compounds, 1.2% hits; in the data active = inhibition above about 50%
SENP6 inh – inhibitors of human SENP6 protease. Q9GZR1. Recombinant SENP6 catalytic domain, aminoluciferin luminescence. inhibition, % at 10 µM. 330,000 compounds, 1.8% hits. AID 2599;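 active = inhibition above about 50% at the single tested dose, limit read from the data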;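 note: plate controls were DMSO wells with enzyme for no effect and DMSO wells lacking enzyme for full effect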
* marks the source's active call; other numbers are inactive results; i = inactive; / = not tested or not shown. Sampled rows, rich in hits. Any-hit rate of the full collection: about 3%.

SMILES	TRAIL sens C8	SENP8 block-1	SENP7 inh	PPC-1+TRAIL kill	SENP8 block-2	SENP6 inh
COC(=O)C[C@H]1C[C@H]2c3cc(NS(=O)(=O)c4cccc(OC)c4)ccc3O[C@H]2[C@@H](CO)O1	-3.8	16.2	/	/	/	/
Cc1cccc(-c2cc3nc(C)cc(C)n3n2)c1	7.0	-314.8	78.1*	6.2	53.5*	-2.9
Cc1ccc(CN2C(=O)C(C)Nc3ncnc(N4CCOCC4)c32)cc1 (configuration not stated)	-9.0	-6.0	0.7	/	3.5	-8.2
Cc1nn(-c2ccccc2)c(Cl)c1CN(C(=O)CCl)c1ccc(Cl)cc1	97.3*	12.1	/	-3.3	/	/
O[C@@H](c1cc(C(F)(F)F)nc2c(C(F)(F)F)cccc12)[C@H]1CCCCN1	22.4	9.5	4.2	/	-10.0	-12.0
Cc1cccc(C(=O)O/N=C2\CCSc3ccc(C)cc32)c1	1.3	-36.8	0.7	-12.3	0.1	13.1
CC(=O)N/C(=C\c1ccc(Br)s1)C(=O)O	0.6	16.4	-3.1	-2.3	5.4	23.4
C=CCc1c(C)nc2ccc(C(=O)OCC)cc2c1Cl	1.5	-2.0	-3.8	8.7	-4.8	-3.2
CCOC(=O)c1c(C)oc2c(F)c(F)c(F)c(F)c2c1=O	94.0*	-24.9	-4.2	21.1	-2.2	0.8
COc1ccc(O)c(/C=N/Nc2nc(Nc3ccccc3)nc(-n3nc(C)cc3C)n2)c1	55.4*	-132.2	-2.7	-7.4	-10.0	-7.8
Cc1nc(-c2noc(-c3cccc(Cl)c3)n2)c(C(F)(F)F)o1	0.5	-54.6	5.8	10.2	-1.5	-1.2
NC(Cc1ccc(C(F)(F)F)cc1)c1csc(Nc2nncc3ccccc23)n1 (configuration not stated)	69.3*	-110.9	/	/	/	/
COc1cccc(NC2=C(NCCO)C(=O)c3ccccc3C2=O)c1	0.6	53.7*	6.1	/	22.7	20.4
CCCS(=O)(=O)N1CCN(Cc2c[nH]c3ccccc23)CC1	5.0	-8.6	5.4	10.7	5.4	-3.2
Oc1ccc(N=Cc2ccc(O)c(O)c2)cc1	36.1	61.9*	7.9	26.2	23.2	38.8
COc1ccccc1C1c2ccc3ccccc3c2Oc2ncn(CCN(C)C)c(=N)c21 (configuration not stated)	45.0	14.6	7.5	/	2.8	7.3
COc1ccc(NC(=O)/C(C#N)=C/c2ccc(-c3ccc(Cl)c(C(=O)O)c3)o2)cc1	60.2*	23.7	-23.0	/	-3.2	-27.8
Cc1[nH]n(-c2ccccc2)c(=O)c1N=Nc1ccc2c(c1)OCO2	2.3	46.0*	2.1	12.9	2.5	-6.3
COc1ccccc1N1CCN(/N=C/C(Cl)=C/c2ccccc2)CC1	0.7	14.1	45.4	-4.4	57.1*	71.8*
O=C1/C(=N\S(=O)(=O)c2cccs2)C([n+]2cccc(Cc3ccccc3)c2)=C([O-])c2ccccc21	48.0*	77.3*	30.3	29.6	30.8	49.0
N#Cc1ccsc1NC(=O)COC(=O)c1cc2ccccc2cc1O	6.1	-82.9	89.0*	8.5	89.3*	96.4*
CCCc1cc2c(=O)c(-c3ccc4c(c3)OCCO4)coc2cc1OC(=O)c1ccco1	55.7*	10.8	-1.2	35.0	8.5	6.1
CCO/C=C1/C(=O)N(CC)c2ccccc21	25.9	15.5	-1.7	1.4	0.4	-4.1
COC1=CC(=O)[C@@]2([C@@H]1O)[C@@H](Cl)C[C@]13C(OC)=C(OC)C(=O)C[C@]21CCN3C	-21.2	20.6	-6.8	/	-6.6	-10.9
CS(=O)(=O)N(CC(=O)N1CCN(Cc2ccccc2)CC1)c1ccccc1Br	-6.9	0.7	12.3	/	-10.5	-6.2
SMILES	TRAIL sens C8	SENP8 block-1	SENP7 inh	PPC-1+TRAIL kill	SENP8 block-2	SENP6 inh
COCCNC(=O)C1(C)CCCN(C(=O)c2cccc(OC(F)(F)F)c2)C1 (configuration not stated)	-13.6	7.6	/	/	/	/
CCOC(=O)c1c(C)nc2c(c1-c1cc(OC)c(OC)c(OC)c1)C(=O)c1ccccc1-2	66.3*	8.5	-0.3	8.2	7.9	-9.6
CC1CCCC(C)N1C(=O)CN1C(=O)NC2(CCCCCC2)C1=O (configuration not stated)	-9.8	11.0	/	/	/	/
COc1ccc(N/C(C)=C/C(=O)c2ccccc2)cc1	14.4	6.5	-0.3	21.9	-10.4	9.1
CSc1ccccc1C(=O)Nc1ncc(C)s1	14.6	-21.1	4.8	-9.7	-6.3	4.9
CC(OC(=O)CN1C(=O)c2ccccc2C1=O)C(=O)NC1CCCCC1 (configuration not stated)	15.7	0.7	-3.6	/	1.9	-1.0
CN1/C(=C/C(=O)c2nc(S(C)(=O)=O)ncc2Cl)C(C)(C)c2ccccc21	66.7*	24.7	7.2	-5.2	5.0	-10.5
Nc1nc(N)c2cc(Sc3cccc(C(F)(F)F)c3)ccc2n1	72.8*	-476.3	/	/	/	/
COC(=O)Cn1c(=O)c(C(=O)CCl)c(N)n(Cc2ccccc2)c1=O	81.7*	15.0	4.9	10.0	2.5	6.0
CCOc1ccc(N2C(=O)CSC2=S)cc1	-5.6	5.6	9.3	/	2.9	17.3
N#Cc1ccsc1NC(=O)c1cccc([N+](=O)[O-])c1	-11.5	4.9	7.8	38.3	1.4	-10.8
COc1ccc(C=C2C=C(C(C)(C)C)C(=O)C(C(C)(C)C)=C2)cc1OC	86.8*	15.0	4.7	/	1.3	-9.6
CCOC(=O)c1sc(NC(=O)c2ccc(OC)cc2)nc1C	8.9	-63.3	49.7	6.1	3.9	-2.0
O=c1c2[nH]c3ccc(F)cc3c2ncn1C1CCCCC1	51.4*	-116.9	-7.4	13.8	-9.3	0.2
OC(CN1CCN(Cc2ccccc2)CC1)c1ccc(F)cc1 (configuration not stated)	-4.2	7.3	-5.7	57.5*	-4.8	-21.9
Cc1cc(C)c(S(=O)(=O)/N=C2\C=C(NS(=O)(=O)c3ccccc3)C(=O)c3ccccc32)c(C)c1	-2.4	73.3*	6.5	/	19.6	33.1
Cc1ccc2ncccc2c1	-28.5	6.3	-4.0	/	-12.3	-21.3
COc1ccc(-c2noc(-c3ccc(Br)o3)n2)cc1	5.3	-13.1	36.3	-7.3	-0.3	31.1
COc1ccccc1/C=C/C1(C(=O)NC2CCCC2)CC(=O)N1c1ccc(C)cc1 (configuration not stated)	59.7*	6.2	0.6	9.8	0.2	5.3
CCOc1ccc(NC(C)c2cc(Cl)ccc2O)cc1 (configuration not stated)	-14.6	45.6*	-0.6	1.0	-6.6	-2.4
COc1cc(-c2nc(-c3ccc(NC(=O)c4ccc5c(c4)OCO5)cc3)no2)cc(OC)c1OC	59.1*	-17.0	2.2	16.2	13.5	42.9
CN(CC(=O)Nc1ccc(Cl)c(Cl)c1)Cc1nnc(-c2ccc(F)cc2)o1	1.0	8.6	-5.1	12.5	-11.6	-12.9
O=C(O)c1ccc(N=N/C(=N\Nc2ccc(C(=O)O)cc2)c2ccccc2)cc1	-1.5	44.7*	-3.9	/	9.6	21.6
CN(C)S(=O)(=O)c1ccc(-c2csc(N/N=C/c3ccc(O)cc3)n2)cc1	84.9*	-77.0	-0.8	-4.0	3.9	-10.2
O=C(Nc1nccs1)c1cc(Cl)nc2ccccc12	9.5	10.6	-0.2	13.6	-0.2	-1.1
Cc1ccccc1SCC(=O)Nc1cc(C(F)(F)F)ccc1N1CCOCC1	3.9	9.1	-14.6	/	-4.4	-6.1

Screening results: PubChem, Sanford-Burnham Center for Chemical Genomics
